Screening results as filed in PubChem BioAssay.
Pf growth 48h = P. falciparum growth inhibition at 48 hours (one generation); 310,000 compounds, 5.9% hits; Potency, µM (highest dose often 28.7 µM), for inactives: at the highest dose activity change, negative = inhibition, usual class: inhibitors; P. falciparum luciferase growth in erythrocytes, 48 h; also: potency is read from the fitted curve at half-maximal effect; % is scaled to controls: 0 for no effect and ±100 for the full control effect
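Luciferase-expressing parasites in RBCs, 2% Hct / 0.1% parasitemia final; RPMI 1640 + 0.5% Albumax; 37 C, 5% CO2, one generation; luminescence read-out, lower signal = inhibition.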
Shiga toxin inh = inhibitors of Shiga toxin in Vero cells; Vero cells, Shiga toxin protein synthesis inhibition reporter; inhibition, % at 38.7 µM; 290,000 compounds, 9.2% hits; in the data active = inhibition mostly above about 28%, no sharp cut-off; inactive = mostly below about 43%; also: 0% is about no effect
Pf growth 96h = P. falciparum growth inhibition at 96 hours | 320,000 compounds, 6.9% hits | P. falciparum luciferase reporter growth, 96 h | AID 504834 | Potency, µM (doses to about 28.7 µM), without a hit: at the top dose activity change, negative = inhibition, actives largely listed as inhibitors; also: potency is read from the fitted curve at half-maximal effect; % is scaled to controls: 0 for no effect and ±100 for the full control effect
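P. falciparum expressing integrated firefly luciferase grown in erythrocytes (2% hematocrit, 0.05% parasitemia final) with compounds for 96 hours at 37 C, 5% CO2. Growth inhibition read as loss of luminescence after adding luciferase detection reagent.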
FBPA Giardia inh = inhibitors of Giardia lamblia fructose-1,6-bisphosphate aldolase; A8B2U2; 290,000 compounds, 0.71% hits; purified Giardia FBPA; Potency, µM (top dose mostly 59.6 µM), for the others: top-dose activity, negative = inhibition, usual class: inhibitors; also: potency is read from the fitted curve at half-maximal effect; % is scaled to controls: 0 for no effect and ±100 for the full control effect; nearly all actives have a fitted effect of over 55% in size
Target sequence (A8B2U2 whole entry, looked up): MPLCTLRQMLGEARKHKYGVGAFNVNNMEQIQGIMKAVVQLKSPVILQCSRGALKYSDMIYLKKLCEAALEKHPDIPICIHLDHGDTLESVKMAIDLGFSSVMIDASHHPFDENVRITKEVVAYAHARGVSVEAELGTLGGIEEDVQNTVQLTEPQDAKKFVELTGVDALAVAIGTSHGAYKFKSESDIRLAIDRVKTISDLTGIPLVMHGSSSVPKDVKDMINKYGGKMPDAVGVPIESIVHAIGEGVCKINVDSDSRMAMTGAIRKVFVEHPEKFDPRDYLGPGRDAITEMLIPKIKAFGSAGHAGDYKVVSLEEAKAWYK
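40 nM FBPA preincubated 10 min at RT with compound (up to 57.5 uM final), then substrate plus GAPDH/TPI/NAD/arsenate coupling and diaphorase/resazurin added. Fluorescence read after 20 min at RT, 525/598 nm.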
NS1 function inh = influenza NS1 inhibition | Potency, µM (highest dose often 46.1 µM), without a hit: at the top dose activity, positive = more growth | 270,000 compounds, 0.4% hits | AID 2326; calls by dose curve; also: potency is read from the fitted curve at half-maximal effect; actives are rising curves; nearly all actives have a fitted effect of over 50% in size
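S. cerevisiae expressing influenza A NS1, grown in glucose, washed, then diluted 1:100 into pH 6.0 -URA galactose medium with 23 nl compound. Growth recovery read as OD600; NS1-free strain serves as control.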
Cycloheximide cs = counter-screen hit for Shiga toxin inhibitors, cycloheximide | cell reporter, cycloheximide protein synthesis inhibition counterscreen | max response, % | 300,000 compounds, 12% hits; in the data active = max response mostly above about 13%, no sharp cut-off; inactive = mostly below about 14%; also: read at 38.3 µM for the half of the compounds with a filed dose; 0% is about no effect
Numbers without * were called inactive; ? = inconclusive; · = no result given; [ ] = remark or other dose. Compounds with a hit are over-represented: about 21% of the library has one in this group of screens. Unless noted, calls follow the shape of the dose curve; as a rule, active = well fitted curve in the direction sought with a large enough effect; inconclusive = small, poorly fitted or top-dose-only effect, or another doubt; inactive = no such curve, though single readings can be large; an effect the other way counts as inactive or inconclusive.

SMILES | Pf growth 48h | Shiga toxin inh | Pf growth 96h | FBPA Giardia inh | NS1 function inh | Cycloheximide cs
Cc1c(-c2c(C#N)c(N)nc3c2CCCCCC3)cnn1C | ? | -5 | 10µM* | 6% | -2% | 2
Cc1nn(Cc2c(F)c(F)c(F)c(F)c2F)c(C)c1NC(=O)c1ccc(COc2ccccc2Cl)cc1 | -1% | 6 | 0% | -1% | 14% | 6
COc1cc(-c2csc(NC3CCCCC3)n2)cc(OC)c1OC | 12µM* | 23 | ? | -18% | 30% | 2
NS(=O)(=O)c1ccc(O)c(NC(=O)c2ccc([N+](=O)[O-])o2)c1 | 7.4µM* | -6 | 10µM* | -19% | -1% | 2
O=C(O)c1ccc2c(c1)OCO2 | · | · | · | -1% | · | ·
N[C@@H](C(=O)O)c1ccc(O)c(C(=O)O)c1 | · | 11 | · | 10% | · | 4
Cc1csc(SCc2nc3scc(-c4ccccc4)c3c(=O)[nH]2)n1 | ? | 24 | -18% | -1% | 2% | -2
Cc1cccc(NC(=O)CSc2nnc(-c3ccccc3)n2N)c1 | 23% | 12 | 26% | -1% | 18% | 12
CS(=O)(=O)N(CC(=O)NC1CCCCC1)Cc1ccc(F)cc1 | -2% | -2 | 2% | 1% | 2% | -1
O=C(NCCn1cc(SCC(=O)N2CCOCC2)c2ccccc21)c1ccccc1 | 13% | 37* | 44% | 0% | -18% | 19*
N/C(=N\OC(=O)c1ccc(Br)o1)c1cccnc1 | 224% | 103* | 38% | 0% | · | 35*
C=CCN(CC=C)C(=S)NCCc1ccc(OC)c(OC)c1 | 13µM* | 4 | ? | -16% | 2% | 5
COC(=O)Cn1ccc2cc(S(=O)(=O)N3CCCCCC3)ccc21 | -4% | -10 | ? | 9% | 10% | 4
CCOC(=O)c1ccc(-c2c(-c3ccccc3OC)sc3cc4c(cc23)OCO4)cc1F | 1.9µM* | · | ? | · | · | ·
Cc1ccc(S(=O)(=O)N2CCN(c3ncnc4sccc34)CC2)cc1 | ? | -8 | ? | · | -51% | -3
O=c1c(-c2cnn(-c3ccccc3)c2)coc2cc(O)ccc12 | 385% | 108* | 39% | -7% | -49% | 47*
O=C(COc1ccc(F)cc1)NCC1(N2CCCCC2)CCCCC1 | -16% | · | -2% | · | · | ·
CCN(CC)C(=O)CSc1nc2cc3c(cc2c(=O)n1CCCC(=O)NCc1ccc(OC)cc1)OCO3 | -28% | 12 | -13% | 5% | · | -2
N/C(=N\OC(=O)Cc1ccccc1[N+](=O)[O-])c1ccncc1 | 18% | -7 | 26% | -1% | -1% | -2
Cc1ccsc1/C=N\NC(=O)c1ccc2c(c1)OCO2 | 244% | 85* | 197% | -4% | -15% | 35*
COc1ccc2nc(C)cc(Nc3ccc(C)cc3)c2c1 | ? | 11 | 9% | -23% | -12% | -2
O=C(Nc1ccc2c(c1)OCO2)C1CC1 | 104% | · | 82% | · | · | ·
COc1ccc2nc(NC(=O)Cn3cnc4c(=O)n(C)c(=O)n(C)c43)sc2c1 | 17% | 13 | ? | 10% | -4% | -3
CCOc1ccccc1N=NC1C(=O)N(C(N)=S)N=C1C (stereo unspecified) | · | -2 | 11% | -8% | 10% | -2
O=C(NCCN1CCOCC1)c1cccc(S(=O)(=O)Nc2ccc(Br)cc2)c1 | ? | · | -7% | · | · | ·
SMILES | Pf growth 48h | Shiga toxin inh | Pf growth 96h | FBPA Giardia inh | NS1 function inh | Cycloheximide cs
COc1ccc(NC(=O)n2nc(OC(=O)c3cccs3)cc2N)cc1 | 181% | 51* | 123% | -7% | -5% | 33*
CC1CN(C2=NC(=O)/C(=C3/C(=O)N(Cc4ccc(F)cc4)c4ccccc43)S2)CC(C)O1 (stereo unspecified) | ? | 12 | 5.9µM* | -17% | 3% | 1
Cc1ccc(C)c(NC(=S)N(CCc2nc3cc(C)c(C)cc3[nH]2)Cc2cccnc2)c1 | ? | 10 | -10% | 2% | 8% | -1
COc1ccc(N(C)S(=O)(=O)c2ccc3c(c2)CCN3C(=O)C2CC2)c(OC)c1 | -6% | -12 | 4.1µM* | · | -14% | -4
c1coc(-c2nnc(-c3ccco3)nn2)c1 | ? | 43* | 6.6µM* | · | 9% | 47*
COc1ccc(C(Nc2ccccc2)P(=O)(Oc2ccccc2)Oc2ccccc2)cc1 (stereo unspecified) | ? | 56* | 0% | 17% | 10% | 28*
CN(C(=S)Nc1ccccc1)c1ccccc1 | 6% | -8 | -3% | 6% | 8% | -3
